Assay results as given in PubChem BioAssay (NCATS).
Values joined by “and” are separate entries in the source; they are usually repeats but may differ in a detail not shown here. Identical values can stand only once. Inconclusive results are not listed. Active and inactive are the calls of the source. Unless noted, the call rests on the fitted dose curve; in most records, active means well fitted curve in the direction sought with a large enough effect; inconclusive means small, poorly fitted or top-dose-only effect, or another doubt; inactive means no such curve, though single readings can be large; an effect the other way counts as inactive or inconclusive.

Columns and labels:
[1] = Cell Viability - SK-N-SH (AID 435; calls by dose curve;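 further: potency means the concentration at half of the fitted maximal effect; compound exposure lasted 40 h at 37 °C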); conditions: SK-N-SH neuroblastoma cell viability qHTS
Procedure, shortened: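 CellTiter-Glo ATP luminescence, 20 min RT read; cells pre-plated 5 hr, compound 40 hr at 37 °C, 1500 cells/well, complete medium. Normalized DMSO = 0, 100 uM tamoxifen = 100% inhibition; Hill-fit AC50.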

[2] = Cell Viability - N2a (AID 540); conditions: N2a mouse neuroblastoma cell viability; at 92.2 µM (top of the series);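 further: plate controls were DMSO alone for no effect and tamoxifen control for full effect; nearly all actives have a fitted effect of over 45% in size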
Procedure, shortened: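 Mouse neuroblastoma N2a cells, 1500/well, exposed to compounds 40 h at 37 °C in complete medium. Viability measured as cellular ATP by CellTiter-Glo luminescence; AC50 from Hill fits of concentration-response.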

[3] = Cell Viability - SH-SY5Y (AID 544); conditions: SH-SY5Y neuroblastoma cell viability; viability change, negative = cytotoxic: at 92.2 µM (top of the series); further: nearly all actives have a fitted effect of over 55% in size
Procedure, shortened: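 SH-SY5Y human neuroblastoma cells (1500/well) incubated 5 h, then compound-treated 40 h at 37 °C in complete medium. Viability read as intracellular ATP by CellTiter-Glo luminescence after 20 min; AC50 from Hill-equation fits of qHTS concentration-response.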

[4] = Cellular Toxicity (caspase-3) HepG2 (AID 654); conditions: HepG2 caspase-3 activation, luminescence, 0% = DMSO only, 100% = tamoxifen; series mostly up to 92.2 µM;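 further: cells exposed to compound for 16 hours before reading; 0% = DMSO alone and 100% = caspase signal from 100 µM tamoxifen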
Procedure, shortened: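 HepG2 cells (1500/well) were treated 16 h at 37 °C in complete medium, then caspase 3/7 activity was read by Caspase-Glo luminescence. Data were normalized to DMSO and 100 uM tamoxifen; AC50 came from Hill-equation fits of qHTS concentration-response.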

[5] = Cellular Toxicity (caspase-3) Hek293 (AID 664); conditions: HEK293 caspase-3 activation, DMSO = 0%, 100 µM tamoxifen = 100%; series mostly up to 92.2 µM;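 further: cells exposed to compound for 16 h at 37 °C before readout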
Procedure, shortened: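 HEK293 cells in complete medium treated 16 h at 37 °C, then Caspase-Glo 3/7 luminescence read after 20 min at room temperature. Normalized to DMSO and 100 uM tamoxifen; AC50 from Hill fit of concentration-response.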

[6] = Cellular Toxicity (caspase-3) NIH 3T3 (AID 666); conditions: NIH 3T3 caspase-3 activation, apoptosis/toxicity, 0% DMSO, 100% is 100 µM tamoxifen; series mostly up to 92.2 µM;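 further: caspase signal read after 16 h compound exposure; 0% = DMSO basal and 100% = 100 µM tamoxifen stimulation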
Procedure, shortened: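 Mouse NIH 3T3 fibroblasts (1000/well) treated 16 h at 37 C; caspase-3/7 activity measured by Caspase-Glo 3/7 luminescence after 20 min. Normalized to DMSO and 100 uM tamoxifen; AC50 from Hill fits.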

[7] = Cell Viability - LYMP1-002 - Assay at 16 hr (AID 948); conditions: LYMP1-002 lymphoblastoid cell viability; series mostly up to 92.2 µM;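 further: 0% = DMSO alone and full effect = 92 µM tetraoctylammonium bromide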
Procedure, shortened: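 LYMP1-002 human lymphoblastoid cells, 2500/well; 5 hr 37 C; cpd 16 hr 37 C; CellTiter-Glo 30 min RT; luminescence (ATP). Concentration-response, Hill-fit AC50. Pos ctrl tetraoctylammonium bromide.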

[8] = MultiTox-Fluor Cytotoxicity Assay - LYMP1-002 - Live Cells (AID 955); conditions: LYMP1-002 lymphoblastoid live-cell protease fluorescence viability; series mostly up to 46.1 µM;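 further: cells exposed to compound for 16 hours; on the % scale 0 is the no-effect control and ±100 the full control effect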
Procedure, shortened: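 Human lymphoblastoid LYMP1-002 cells, 2500/well, treated 16 h at 37 C in complete medium. Live-cell protease activity via GF-AFC fluorescence (Ex/Em 405/510) after 60 min reagent incubation; AC50 from Hill fits.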

[9] = MultiTox-Fluor Cytotoxicity Assay - LYMP1-003 - Live Cells (AID 962); conditions: LYMP1-003 lymphoblastoid cells, MultiTox-Fluor live-cell protease fluorescence; series mostly up to 92.2 µM;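 further: cells exposed to compound for 16 hours at 37 °C; 0% = DMSO only and full loss = 92 µM tetraoctylammonium bromide; cytotoxic hits lower the live-cell protease signal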
Procedure, shortened: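 LYMP1-003 lymphoblastoid cells, 2500/well in complete medium, treated 16 h at 37 C; live-cell protease cleavage of GF-AFC read by fluorescence (Ex/Em 405/510) after 60 min reagent; AC50 from Hill fits of concentration-response.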

[10] = Cell Viability - LYMP1-003 - Assay at 24 hr (AID 963); conditions: LYMP1-003 lymphoblastoid cell viability; series mostly up to 92.2 µM;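 further: plate controls were DMSO only for no effect and tetraoctylammonium bromide positive control for full effect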
Procedure, shortened: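 Human lymphoblastoid LYMP1-003 cells, 2500/well, treated 24 h at 37 C in complete medium. Viability read as intracellular ATP by CellTiter-Glo luminescence after 30 min at room temperature; AC50 from Hill-equation fits of qHTS concentration-response.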

[11] = Cell Viability - LYMP2-015 (AID 971); conditions: LYMP2-015 lymphoblastoid cell viability; series mostly up to 92.2 µM;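 further: 0% = DMSO only and full effect = 92 µM tetraoctylammonium bromide; nearly all actives have a fitted effect of over 55% in size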
Procedure, shortened: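 LYMP2-015 human lymphoblastoid cells (2500/well) in complete medium, compound-treated 24 h at 37 C; viability read as cellular ATP by CellTiter-Glo luminescence after 30 min at room temperature. AC50 from Hill-equation fits of qHTS concentration-response data.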

[12] = Cell Viability - LYMP2-025 (AID 976); conditions: LYMP2-025 lymphoblastoid cell viability; series mostly up to 92.2 µM;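 further: plate controls were DMSO only for no effect and tetraoctylammonium bromide control for full effect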
Procedure, shortened: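 Human lymphoblastoid LYMP2-025 cells, 2500/well, exposed 24 h at 37 C in complete medium in 1536-well qHTS. Viability as cellular ATP by CellTiter-Glo luminescence; AC50 from Hill fits of concentration-response data.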

[13] = Cell Viability - LYMP2-002 (AID 977); conditions: LYMP2-002 lymphoblastoid cell viability, qHTS; series mostly up to 92.2 µM;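 further: compound exposure lasted 24 h at 37 °C; plate controls were DMSO only for no effect and 92 µM tetraoctylammonium bromide for full effect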
Procedure, shortened: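 Cytotoxicity is scored as concentration-dependent loss of cellular ATP in a human lymphoblastoid line after 24 hr compound treatment at 37 C. AC50 is obtained by modelling concentration-response data with the Hill equation.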

[14] = Cell Viability - LYMP2-006 (AID 978); conditions: LYMP2-006 lymphoblastoid cell viability, qHTS; series mostly up to 92.2 µM;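 further: cells exposed to compound for 24 hours; on the % scale 0 is the no-effect control and ±100 the full control effect; nearly all actives have a fitted effect of over 60% in size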
Procedure, shortened: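 qHTS, 1536-well; 2500 cells/well, 5 hr 37 C; cpd 24 hr 37 C; CellTiter-Glo 30 min RT; luminescence. Tetraoctylammonium bromide pos. ctrl. AC50 via Hill eqn.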

[15] = Cell Viability - LYMP2-008 (AID 980); conditions: LYMP2-008 lymphoblastoid cell viability, qHTS; series mostly up to 92.2 µM; further: on the % scale 0 is the no-effect control and ±100 the full control effect; nearly all actives have a fitted effect of over 60% in size
Procedure, shortened: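 LYMP2-008 lymphoblastoid cells (2500/well) plated 5 h, then treated 24 h at 37 C in complete medium. Viability read as intracellular ATP by CellTiter-Glo luminescence after 30 min at room temperature; AC50 from Hill fits.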

[16] = Cell Viability - LYMP1-002 - Assay at 24 hr (AID 993); conditions: LYMP1-002 lymphoblastoid cells viability; series mostly up to 92.2 µM; further: on the % scale 0 is the no-effect control and ±100 the full control effect
Procedure, shortened: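 Human lymphoblastoid LYMP1-002 cells (2500/well) treated 24 h at 37 °C; viability as intracellular ATP by CellTiter-Glo luminescence. Tetraoctylammonium bromide as positive control; AC50 from Hill-equation fits of qHTS concentration-response.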

[17] = Cell Viability - LYMP1-002 - Assay at 40 hr (AID 994); conditions: LYMP1-002 lymphoblastoid cell viability; series mostly up to 92.2 µM;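 further: 0% = DMSO only and full inhibition = 92 µM tetraoctylammonium bromide; nearly all actives have a fitted effect of over 60% in size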
Procedure, shortened: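 LYMP1-002 human lymphoblastoid cells (2500/well, complete medium) were treated with compounds for 40 hr at 37 C. Intracellular ATP was measured by CellTiter-Glo luminescence, and AC50 values came from Hill-equation fits of concentration-response data; tetraoctylammonium bromide was the positive control.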

[18] = qHTS assay for small molecule antagonists of retinoid X receptor alpha signaling (AID 588546; active means well fitted inhibition curve with a large enough effect in the signal ratio, with a control signal flat, not every such curve was filed as active; the % refers to the signal ratio;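 further: cells stimulated with 9-cis-retinoic acid as agonist; on the % scale 0 is the no-effect control and ±100 the full control effect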); conditions: HEK293T RXRa-UAS-bla, beta-lactamase ratio, antagonist mode; measured here: W530 green channel, cytotoxicity proxy
Procedure, shortened: (§1)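 Beta-lactamase reporter inhibition, read as CCF4 fluorescence ratio (ex 405, em 460/530 nm) after 2 h at RT. HEK293T UAS-bla cells, 2500/well, were stimulated with 9-cis-RA at 500 or 100 nM final alongside test compound for 18 h at 37 C.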

[19] = biological target: Retinoic acid receptor RXR-alpha (Homo sapiens) (UniProt P19793); assay: as above; conditions: HEK293T RXRa-UAS-bla, beta-lactamase ratio, antagonist mode
Sequence of Retinoic acid receptor RXR-alpha (Homo sapiens) (P19793 whole entry, looked up): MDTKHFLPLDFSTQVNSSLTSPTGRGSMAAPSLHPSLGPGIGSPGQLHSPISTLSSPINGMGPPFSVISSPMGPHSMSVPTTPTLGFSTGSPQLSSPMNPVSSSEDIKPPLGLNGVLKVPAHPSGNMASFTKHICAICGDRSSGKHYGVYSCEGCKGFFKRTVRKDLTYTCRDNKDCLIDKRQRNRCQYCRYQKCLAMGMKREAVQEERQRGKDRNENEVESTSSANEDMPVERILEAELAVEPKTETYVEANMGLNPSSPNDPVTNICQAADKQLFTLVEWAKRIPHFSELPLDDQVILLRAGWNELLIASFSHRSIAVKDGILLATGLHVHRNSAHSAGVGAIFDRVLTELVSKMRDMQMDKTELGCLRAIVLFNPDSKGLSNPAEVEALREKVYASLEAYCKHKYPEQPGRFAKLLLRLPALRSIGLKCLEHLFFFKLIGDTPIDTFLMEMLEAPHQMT
Procedure, shortened: as §1

[20] = qHTS assay for small molecule agonists of the antioxidant response element (ARE) signaling pathway measured by Nrf2-dependant transcriptional activity (AID 720636; active means well fitted curve in the direction sought with a large enough effect in the repeat runs; an effect the other way counts as inactive or inconclusive;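 further: HepG2 cells with an ARE-driven luciferase reporter; % of control where 0% means no effect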); conditions: ARE-luc HepG2, Nrf2 luciferase reporter, 16 h; series mostly up to 92.4 µM
Procedure, shortened: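 Nrf2-dependent transcription is measured in ARE-luc HepG2 cells: compound is applied for 16 hr at 37 C after a 6 hr attachment period, and luciferase activity is quantified by luminescence using ONE-Glo.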

NC(=S)Nc1ccccc1
-15.9% and -3.13% and -6.62%: max response [18]
inactive: Potency [1] > 92 µM | activity change, negative = cytotoxicity [2] -0.295% and -0.273% | Potency [3] | outcome [4] | outcome [5] | outcome [6] | Potency [7] | outcome [8] | Potency [9] | Potency [10] | Potency [11] | Potency [12] | Potency [13] | Potency [14] | Potency [15] | Potency [16] | Potency [17] | max response [19] 6.2% and -12.5% and -20.4% | outcome [20]

Brc1ccccc1
inactive: Potency [1] > 92 µM | activity change, negative = cytotoxicity [2] -4.7% | Potency [3] | outcome [4] | outcome [5] | outcome [6] | Potency [7] | outcome [8] | Potency [9] | Potency [10] | Potency [11] | Potency [12] | Potency [13] | Potency [14] | Potency [15] | Potency [16] | Potency [17] | max response [19] -1.11% and -6.34% | outcome [20]
-12.3% and -4.99%: max response [18]

ClCBr
-9.96%: max response [18]
inactive: Potency [1] > 92 µM | activity change, negative = cytotoxicity [2] -7.64% | Potency [3] | outcome [4] | outcome [5] | outcome [6] | Potency [7] | outcome [8] | Potency [9] | Potency [10] | Potency [11] | Potency [12] | Potency [13] | Potency [14] | Potency [15] | Potency [16] | Potency [17] | max response [19] -1.21% | outcome [20]

[O-][Br+2]([O-])O
inactive: Potency [1] > 92 µM | activity change, negative = cytotoxicity [2] -3.27% and 7.55% | Potency [3] | outcome [4] | outcome [5] | outcome [6] | Potency [7] | Potency [10] | Potency [11] | Potency [12] | Potency [13] | Potency [14] | Potency [15] | Potency [16] | Potency [17] | max response [19] 9.17% and 7.78% | outcome [20]
-4.01% and -4.2%: max response [18]

ClC(Cl)(Cl)c1ccccc1
-5.33% and -1.27%: max response [18]
inactive: Potency [1] > 92 µM | activity change, negative = cytotoxicity [2] 2.93% and 2.42% | Potency [3] | outcome [4] | outcome [5] | outcome [6] | Potency [7] | outcome [8] | Potency [9] | Potency [10] | Potency [11] | Potency [12] | Potency [13] | Potency [14] | Potency [15] | Potency [16] | Potency [17] | max response [19] 9.82% and 8.91% | outcome [20]

C=CC1CC=CCC1 (stereo not drawn)
-1.79% and -13.7%: max response [18]
inactive: Potency [1] > 92 µM | activity change, negative = cytotoxicity [2] 0.971% | Potency [3] | outcome [4] | outcome [5] | outcome [6] | Potency [7] | outcome [8] | Potency [9] | Potency [10] | Potency [11] | Potency [12] | Potency [13] | Potency [14] | Potency [15] | Potency [16] | Potency [17] | max response [19] 12.3% and -16.5% | outcome [20]

Clc1cccc(C(Cl)(Cl)Cl)n1
-2.2% and -16.3%: max response [18]
inactive: Potency [1] > 92 µM | activity change, negative = cytotoxicity [2] -3.54% | Potency [3] | outcome [4] | outcome [5] | outcome [6] | Potency [7] | outcome [8] | Potency [9] | Potency [10] | Potency [11] | Potency [12] | Potency [13] | Potency [14] | Potency [15] | Potency [16] | Potency [17] | max response [19] 0.436% and 2.35% | outcome [20]
